# Screening data deposited in PubChem BioAssay by The Scripps Research Institute Molecular Screening Center.
# DAX1 inh-1: DAX1 (NR0B1) inhibition, primary screen | HEK293T StAR-luciferase reporter, SF-1/DAX-1 repression relief | inhibition, % at 6.8 µM | 370,000 compounds, 1.1% hits | AID 652010;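 active means inhibition above the mean over all tested compounds plus 3 SD, cut at about 3.6% in these data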;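 further: 0% = DAX-1 cells with DMSO and 100% = cells lacking DAX-1 with DMSO; higher inhibition means more luminescence from relief of DAX-1 repression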
# hgDAF-12 ag: agonists of H. glycines DAF-12 nuclear receptor. activation, % at 6.8 µM. 370,000 compounds, 1.8% hits. HEK293 GAL4-hgDAF12 UAS-luciferase reporter, agonist luminescence; normalized to butyrate control;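 active means activation above a cutoff set at the mean of all screened compounds plus 3 SD, cut at about 10% in these data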;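 further: 0% = DMSO wells and 100% = sodium butyrate wells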
# DAX1 inh-2: NR0B1 (DAX1) inhibition. P51843. HEK293 Gal4-DAX1 luciferase reporter, luminescence. inhibition, % at 6.75 µM. 340,000 compounds, 0.99% hits;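 active means inhibition above the mean over all tested compounds plus 3 SD, cut at about 4.2% in these data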;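 further: 0% = DAX1-transfected cells with DMSO and 100% = empty-vector control cells with DMSO; inhibition shows as a rise in luminescence from relieved DAX1 repression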
# Target sequence (P51843 207-470 limits assumed): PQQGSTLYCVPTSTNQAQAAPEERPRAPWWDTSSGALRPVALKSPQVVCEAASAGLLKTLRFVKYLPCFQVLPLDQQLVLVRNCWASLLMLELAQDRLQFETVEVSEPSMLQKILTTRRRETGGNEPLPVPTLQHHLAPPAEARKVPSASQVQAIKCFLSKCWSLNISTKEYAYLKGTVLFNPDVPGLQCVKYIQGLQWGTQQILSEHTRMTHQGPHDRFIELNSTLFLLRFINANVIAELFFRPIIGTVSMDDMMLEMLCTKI
# ssDAF-12 act: S. stercoralis DAF-12 activation, primary screen; 370,000 compounds, 1% hits; HEK293 ssDAF-12/GRIP1 lit1-tk-luc reporter, luminescence; % of 3 µM dafachronic acid response; activation, % at 6.8 µM;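 active means activation above the mean over all tested compounds plus 3 SD, cut at about 0.9% in these data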;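 further: 0% = DMSO-only wells and 100% = 3 µM delta7-dafachronic acid wells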
# hcDAF-12 act: H. contortus DAF-12 activation, primary screen; 370,000 compounds, 1.4% hits; AID 652067; activation, % at 6.8 µM; HEK293 hcDAF-12 lit1-tk-luc reporter, luminescence; 0% DMSO, 100% Δ7-dafachronic acid;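 active means activation above the mean of all tested compounds plus 3 SD, cut at about 5.5% in these data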;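 further: 100% = response to 3 µM Δ7-dafachronic acid high control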
# LXRb hcDAF ctr: activates human LXR-beta, counter-screen for hcDAF-12 agonists; shares compounds with hcDAF-12 act; HEK293 Gal4-LXR tk-luc reporter, luminescence, 24 h; normalized: DMSO 0%, positive control 100%; 3,400 tested, under 10 active; activation, % at 6.8 µM;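 active means mean percent activation of the reporter above a cutoff set as the average over tested compounds plus their standard deviation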
# hcDAF12 ag: confirmation of H. contortus DAF-12 agonists; shares compounds with hcDAF-12 act; HEK293 hcDAF-12 lit1-tk-luc reporter, luminescence; % of Δ7-dafachronic acid response; activation, % at 6.8 µM; 3,400 compounds, 61% hits;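 active means mean activation across triplicate tests above the threshold derived from the earlier primary screen, cut at about 5.5% in these data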;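 further: 0% = DMSO only wells and 100% = 3 µM Δ7-dafachronic acid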
# * hit, by the source's call; nt = not tested or not shown; ! = not active in a repeat. Rows were chosen to be rich in hits. Some 4.1% of all compounds tested hit in one or more screens of this group.
SMILES,DAX1 inh-1,hgDAF-12 ag,DAX1 inh-2,ssDAF-12 act,hcDAF-12 act,LXRb hcDAF ctr,hcDAF12 ag
COc1ccc(C2Nc3cccc4cccc(c34)N2)cc1,0,6,0,0,5,nt,nt
O=C(CNC(=O)c1ccc2c(c1)OCO2)NCCOc1ccc(Cl)cc1,-2,6,0,-1,-1,nt,nt
O=C(O)COc1ccccc1/C=N/NC(=O)c1cc2ccccc2cc1O,2,10,0,2.7*,11*,0,5
Cc1nc(NC2CCCC2)c2nnn(Cc3ccccc3)c2n1,0,1,nt,-2,-2,nt,nt
Cc1cc(O)ccc1N/C=C(\C#N)c1nc2ccccc2o1,1,0,0,0,8.8*,0,3
CCOC(=O)N1CCN(C(=O)c2cn(C)c3ccc(S(=O)(=O)N4CCC(C)CC4)cc3c2=O)CC1,0,3,1,-1,0,nt,nt
COc1ccc(NC(=O)Nc2cccc3c2O[C@H](CN(C)C(=O)Nc2c(C)noc2C)[C@@H](C)CN([C@H](C)CO)C3=O)cc1,0,1,2,-1,7.0*,0,0
CC(C)C(=O)Nc1ccc(NC(=O)c2cc3ccccc3o2)cc1,0,0,0,-1,-1,nt,nt
O=C(O)c1ccccc1OCc1nc2ccccc2s1,2,10,3,1.2*,9.2*,1,7.2*
Nc1c(C(=O)N2CCOCC2)cnn1Cc1ccccc1,0,-1,nt,-1,1,nt,nt
CN(C(=O)[C@@H](C1CC1)[C@@H](O)c1ccc2ccccc2c1)c1ccccc1,-2,2,nt,0,1,nt,nt
Clc1ccccc1-c1nc(-c2ccncc2)no1,1,10,2,-1,7.2*!,2,5
COc1ccc2nc(NC(=O)c3ccc(NC(=O)C4CCCO4)cc3)sc2c1 (configuration not stated),-1,0,0,0,-1,nt,nt
CCn1c(C)c(/C=N/Nc2nc3ccccc3s2)c2ccccc21,1,11*,-1,0,12*,0,4
COc1cccc(-c2ccc(NC(=O)C3CCCN(Cc4cc(C)[nH]n4)C3)cc2)c1 (configuration not stated),0,3,0,-1,7.0*,0,0
Cc1ccc(-c2nc(NCCCN(C)C)c3ccccc3n2)cc1,3,11*,4,0,8.3*,0,11*
O=S(=O)(c1ccc(F)cc1)N1CCN(CCc2ccccc2)CC1,0,-3,0,-1,6.8*,0,-1
Clc1ccc2oc3c(Cl)ncnc3c2c1,0,1,-1,-1,8.0*,0,4
CC(C)C(=O)N1CCN(c2ccc(NC(=O)c3cccs3)cc2)CC1,0,-1,0,-1,-1,nt,nt
CC(C)[C@H](NC(=O)OC(C)(C)C)c1cc(C(=O)NCCO)c(N)s1,0,-3,nt,-1,0,nt,nt
N#C/C(=C/c1ccc([N+](=O)[O-])cc1)C(=O)Nc1ccccc1O,0,6,3,0,11*,0,5
O=C(N/N=C/c1sc(N2CCCCC2)nc1-c1cccs1)C1CC1,-1,-1,-2,-2,-2,nt,nt
CCn1c(=NC(=O)c2ccco2)sc2cccc(F)c21,2,13*,2,1,12*,1,8.4*
Nc1nn(-c2ccccc2)c(N)c1N=Nc1ccc2c(c1)OCO2,2,20*,-1,0,8.4*,2,6.5*
COc1ccc(S(=O)(=O)Nc2ccccc2Cl)cc1NC(C)=O,0,8,0,-1,1,nt,nt
SMILES,DAX1 inh-1,hgDAF-12 ag,DAX1 inh-2,ssDAF-12 act,hcDAF-12 act,LXRb hcDAF ctr,hcDAF12 ag
Nn1c(Nc2ccccc2)nc2sc3c(c2c1=O)CCCC3,0,-2,0,-1,-2,nt,nt
COc1ccc(S(=O)(=O)N2CCC(C(=O)N[C@H](C(=O)N3CCCCCC3)C(C)C)CC2)cc1,0,-1,1,-1,1,nt,nt
Cc1nc2c(cc1C#N)C(=O)c1ccccc1-2,1,-1,0,-1,-1,nt,nt
O=C(/C=C/c1c(F)cccc1Cl)Nc1cccnc1,1,11*,3,1,7.1*,1,6.8*
CN1c2ccccc2Oc2nnc(Cl)cc21,1,-1,1,-1,-2,nt,nt
Cc1cc2ccccn2c1C(=O)Nc1cccc(Cl)c1,1,6,2,1,7.0*,0,6.1*
Cc1sc2ncnc(N/N=C/c3ccccc3O)c2c1C,0,7,-4,0,7.2*,0,0
CCN(CC)S(=O)(=O)c1ccc(-c2nnc3sc4cccc(C)c4n23)cc1,0,5,-2,1,7.1*,0,4
COC[C@@H]1CCCN1c1cccc2c1S(=O)(=O)N1CC[C@@H](C1)O2,-1,4,nt,0,0,nt,nt
O=C(c1ccc(Cl)s1)N1CCCC1,0,-2,2,0,0,nt,nt
COc1ccc2c(c1)C[C@@H](CON1C(C)(C)CCCC1(C)C)N2S(=O)(=O)c1ccc(C)cc1,nt,0,nt,-2,-4,nt,nt
CC1(C)c2ccccc2-c2nc3ccccc3cc2C1O (configuration not stated),0,4,1,0,4,nt,nt
COC(=O)c1cn(CCOc2ccccc2)c2ccccc12,1,6,1,1.3*,6.7*,0,3
O=C(OCc1nc2ccccc2s1)c1cnccn1,1,7,3,0,8.2*,1,9.8*
C=CCn1c(SCC(=O)Nc2ccc(-c3nc4ccc(C)cc4s3)cc2)nnc1-c1ccncc1,2,13*,0,-1,7.0*,0,2
O=C(CNCc1ccccc1[N+](=O)[O-])N1CCC2(CC1)OCCO2,2,13*,nt,0,7.0*,0,5
CCC[C@H]1[C@@H](OC(=O)NC2CCCCC2)CC[C@@]23CCCN2C(=O)CCC[C@@H]13,nt,-3,nt,-2,0,nt,nt
CSc1ncc(CO)n1Cc1ccccc1,0,-3,0,-2,0,nt,nt
COc1ccc(Nc2nc(N)nc(CSc3nnc(N)s3)n2)cc1,1,4,1,0,2,nt,nt
